# Screening results as filed in PubChem BioAssay.
# Most compounds without a hit are left out; they make up all but 3.2% or so of the library.
# BRCT PPI red = disrupts BRCA1 BRCT binding to phosphoprotein, red fluorophore readout | BRCT-phosphopeptide binding, red fluorescence polarization | 75,000 compounds, 0.03% hits | P38398 | Potency, µM (highest dose often 76.9 µM), without a hit: at the highest dose activity change, negative = inhibition, actives largely listed as inhibitors | AID 892; also: % is scaled to controls: 0 for no effect and ±100 for the full control effect
# Target sequence (P38398 whole entry, looked up): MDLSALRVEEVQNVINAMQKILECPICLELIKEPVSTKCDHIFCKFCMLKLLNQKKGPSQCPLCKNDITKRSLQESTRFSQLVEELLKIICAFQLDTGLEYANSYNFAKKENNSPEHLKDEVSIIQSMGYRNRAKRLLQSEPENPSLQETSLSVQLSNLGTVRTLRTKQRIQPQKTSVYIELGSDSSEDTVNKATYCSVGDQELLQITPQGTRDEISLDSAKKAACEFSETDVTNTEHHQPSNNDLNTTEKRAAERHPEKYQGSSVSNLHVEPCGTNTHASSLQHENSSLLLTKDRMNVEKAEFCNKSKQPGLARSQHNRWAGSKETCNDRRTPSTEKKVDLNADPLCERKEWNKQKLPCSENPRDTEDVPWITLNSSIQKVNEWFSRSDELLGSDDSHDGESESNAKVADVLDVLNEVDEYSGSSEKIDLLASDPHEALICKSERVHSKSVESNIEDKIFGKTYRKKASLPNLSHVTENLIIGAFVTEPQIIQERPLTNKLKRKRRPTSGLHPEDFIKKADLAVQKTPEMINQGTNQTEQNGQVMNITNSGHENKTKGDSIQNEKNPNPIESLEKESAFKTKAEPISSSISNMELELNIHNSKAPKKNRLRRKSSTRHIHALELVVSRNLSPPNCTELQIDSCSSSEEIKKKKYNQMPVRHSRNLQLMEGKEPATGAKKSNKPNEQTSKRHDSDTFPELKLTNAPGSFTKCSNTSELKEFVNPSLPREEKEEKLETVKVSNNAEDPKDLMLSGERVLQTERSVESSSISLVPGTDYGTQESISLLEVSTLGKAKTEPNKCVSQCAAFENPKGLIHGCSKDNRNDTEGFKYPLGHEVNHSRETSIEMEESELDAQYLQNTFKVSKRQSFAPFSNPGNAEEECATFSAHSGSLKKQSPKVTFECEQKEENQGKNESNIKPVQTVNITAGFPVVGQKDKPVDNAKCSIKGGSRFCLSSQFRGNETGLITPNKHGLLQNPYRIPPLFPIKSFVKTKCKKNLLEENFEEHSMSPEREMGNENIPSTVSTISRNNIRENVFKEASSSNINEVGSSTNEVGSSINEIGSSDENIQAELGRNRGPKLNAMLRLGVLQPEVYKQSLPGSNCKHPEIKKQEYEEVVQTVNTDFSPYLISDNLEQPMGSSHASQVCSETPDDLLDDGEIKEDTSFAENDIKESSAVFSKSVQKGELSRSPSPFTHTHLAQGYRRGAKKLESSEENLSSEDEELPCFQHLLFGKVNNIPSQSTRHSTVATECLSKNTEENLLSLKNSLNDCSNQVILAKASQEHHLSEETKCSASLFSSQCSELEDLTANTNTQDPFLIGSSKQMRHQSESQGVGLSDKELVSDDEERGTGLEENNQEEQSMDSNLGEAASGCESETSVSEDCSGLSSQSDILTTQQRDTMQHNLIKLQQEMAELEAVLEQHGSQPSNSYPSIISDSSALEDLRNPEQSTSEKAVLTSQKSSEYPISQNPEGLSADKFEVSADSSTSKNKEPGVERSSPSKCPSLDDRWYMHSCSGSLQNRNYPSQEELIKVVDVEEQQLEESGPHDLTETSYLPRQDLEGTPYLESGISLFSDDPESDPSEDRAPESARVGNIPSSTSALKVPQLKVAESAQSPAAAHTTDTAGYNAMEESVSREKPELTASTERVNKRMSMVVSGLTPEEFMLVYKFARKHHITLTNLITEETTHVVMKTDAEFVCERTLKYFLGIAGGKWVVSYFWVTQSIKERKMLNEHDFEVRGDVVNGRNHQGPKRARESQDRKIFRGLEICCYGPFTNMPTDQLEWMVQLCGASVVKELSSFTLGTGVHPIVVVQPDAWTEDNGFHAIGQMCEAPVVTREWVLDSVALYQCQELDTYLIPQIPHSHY
#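 Rhodamine-labelled pBACH1 10-mer (100 nM) bound to BRCT domain (100 nM) at pH 7.3; compounds incubated 12 min room temperature, polarization read. Free peptide defines full inhibition; unlabelled decapeptide titrated as control.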
# Pol III holo inh = DNA polymerase III holoenzyme inhibition. reconstituted DNA polymerase III holoenzyme replication, biochemical. Potency, µM (highest dose often 57.1 µM), for inactives: top-dose activity change, negative = inhibition. 71,000 compounds, 0.25% hits; also: potency is read from the fitted curve at half-maximal effect; % is scaled to controls: 0 for no effect and ±100 for the full control effect
#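 Reconstituted *E. coli* holoenzyme (0.35 nM Pol III, 1 nM beta, 154 nM SSB, 2 nM primase) was preincubated with compound for 15 min at RT. Synthesis on 1.4 nM ssM13Gori ran 35 min, then was stopped with PicoGreen/EDTA and read as dsDNA fluorescence.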
# TSHR ag = activates the human thyroid stimulating hormone receptor. P16473. HEK293-CNG-TSHR cells (CNG channel as cAMP sensor), membrane potential dye, cAMP. Potency, µM (doses to about 57.1 µM), for the others: at the top dose activation, actives largely listed as activators. 73,000 compounds, 0.48% hits. AID 926; active = well fitted activation curve with a large enough effect in the main read-out, with a control signal flat, not every such curve was filed as active; inconclusive = small, poorly fitted or top-dose-only effect, or a change in a side signal; inactive = no such curve, though single readings can be large or run the other way; % of control where 0% means no effect;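 also: the control signal comes from parental cells without the receptor; potency is read from the fitted curve at half-maximal effect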
#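 cAMP rise detected as CNG-channel membrane depolarization by fluorescent dye (emission 590 nm), 30 min after compound, following 60 min dye loading containing 100 uM RO 20-1724 at room temperature. Cells: TSHR/CNG HEK 293, with parental CNG HEK 293 as control.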
# YjeE inh = displaces an ADP probe from E. coli YjeE (TsaE). AID 605. Potency, µM. P0AF67. purified YjeE enzyme, qHTS inhibition assay. 71,000 compounds, 0.05% hits
#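 Fluorescence polarization of a BODIPY Texas Red–ADP probe (2 uM) bound to purified YjeE (10 uM) was read after 15 min room-temperature incubation with compounds. Loss of polarization marks inhibitors; ADP serves as titrated control.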
# BRCT PPI green = BRCA1 BRCT-phosphoprotein interaction inhibition. P38398. BRCA1 BRCT-phosphopeptide binding, green fluorescence polarization. Potency, µM (series often up to 76.9 µM), inactives show top-dose activity change, negative = inhibition, most hits filed as inhibitors. 75,000 compounds, 0.05% hits;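 also: potency is read from the fitted curve at half-maximal effect; plate controls were peptide without protein for full effect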
#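 Fluorescence polarization: His-tagged BRCT (~35 kDa BRCA1 C-terminus, 250 nM) bound to 100 nM fluorescein-labeled phosphorylated 10-aa BACH1 peptide, pH 7.3 phosphate buffer with DTT and Tween 20. Compounds incubated 12 min at room temperature; inhibition read as lowered polarization.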
# HEK293 cAMP cs = counter-screen for TSHR agonists: cAMP increase in parental HEK293; parental HEK293 CNG cAMP sensor, membrane potential fluorescence; Potency, µM (doses to about 57.1 µM), without a hit: at the highest dose activation, usual class: activators; 73,000 compounds, 2.5% hits; also: potency is read from the fitted curve at half-maximal effect; % of control where 0% means no effect; nearly all actives have a fitted effect of over 55% in size
#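 Parental HEK 293 cells stably expressing a modified CNG channel (no TSHR) report cAMP rise as membrane depolarization. Membrane potential dye with 100 uM RO 20-1724 was loaded for 60 min at room temperature, then compound added for 30 min; fluorescence read at 590 nm.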
# An asterisk follows results filed as active; i = inactive; ? = inconclusive; . = not tested or not shown; ! = not active in a repeat; [ ] = another dose, or the depositor's remark. Unless noted, calls follow the shape of the dose curve; as a rule, active = well fitted curve in the direction sought with a large enough effect; inconclusive = small, poorly fitted or top-dose-only effect, or another doubt; inactive = no such curve, though single readings can be large; an effect the other way counts as inactive or inconclusive.
SMILES,BRCT PPI red,Pol III holo inh,TSHR ag,YjeE inh,BRCT PPI green,HEK293 cAMP cs
COC(=O)c1cc(CSc2nnc(NC3CCCCC3)s2)oc1C,1%,-8%,?,i,-1%,13µM*
Fc1ccc(-c2nnc(CN3CCC(c4nc5ccccc5s4)CC3)o2)cc1,0%,1%,?,i,-3%,?
COc1ccc(-c2nnc(SCC(=O)N(Cc3ccccc3)C(C)(C)C)o2)cc1OC,0%,-3%,?,i,-1%,32µM*
Oc1ccc(Nc2nc(N3CCCC3)c3ccccc3n2)cc1,-4%,32µM*,?,i,-2%,-53%
CC1CCC2C(=O)OC(CN=[N+]=[N-])CN2C1c1ccc(Br)cc1 (configuration not stated),0%[15.4 µM],.,?,.,-1%[15.4 µM],5µM*!
CCN(CC)C(c1ccc(C)cc1)c1nnnn1C1CCCCC1 (configuration not stated),-1%,-8%,?,i,-3%,16µM*
Fc1ccc(Br)cc1C1C=C(c2ccc(Br)s2)Nc2ncnn21 (configuration not stated),0%,29%,?,i,31%,?
CCC(C)(c1ccc(C(=O)OC)s1)c1ccc(C(=O)OC)s1,1%,-6%,?,i,2%,20µM*
C=CCn1c(C)cc(C(=O)CSc2nc3ccccc3o2)c1C,1%,-2%,?,i,0%,25µM*
CC(C)CO/N=C1/C[C@@H](O)[C@@H](O)[C@@H]2[C@@H]3C(=O)N(c4cccc(Oc5ccccc5)c4)C(=O)[C@H]3CC[C@@H]12,1%[15.4 µM],.,2%[11.4 µM],.,-1%[15.4 µM],2%[11.4 µM]
CSc1nnc2c3ccccc3n(Cc3ccccc3)c2n1,1%,0%,?,i,-3%,20µM*
Brc1cc2c(cc1Cn1c(-c3cncs3)nc3ccccc31)OCO2,-3%,-3%,?,i,-4%,7.9µM*
Cc1c(Br)cc(C(=O)NCc2ccco2)c(C)c1C,-1%,-3%,?,i,-2%,?
CC(=O)Cc1nsc(NC(=O)c2ccc(-c3ccc(Cl)c(C(F)(F)F)c3)o2)n1,1%,1%,1%,i,0%,9%
CCCCC(NC(C)=O)c1nc2ccccc2[nH]1 (configuration not stated),-5%,-8%,2%,i,1%,13%
COc1cccc(C2C=C(c3ccc(Br)s3)Nc3ncnn32)c1OC (configuration not stated),0%,7%,20µM*,i,4%,14%
CC(C)C(NC(=O)OC(C)(C)C)C(=O)N1CCCC1C(=O)NC(Cc1ccccc1)C(N)=O (configuration not stated),1%,-2%,6%,i,-1%,10%
Clc1ccc(OCc2nn3c(C4CCCCC4)nnc3s2)c(Cl)c1,-2%,-4%,?,i,0%,32µM*
N[C@@H](Cc1cc(-c2ccc(Cl)cc2Cl)cc(CP(=O)(O)O)c1O)C(=O)O,-6%,32µM*,?,i,-12%,?
COc1cc(S(=O)(=O)N(Cc2ccco2)C2CCCC2)ccc1-n1cnnn1,-1%,2%,?,i,0%,?
Cc1ccc(O)c(C(=O)c2cnc3c(c2)CN(CCC(C)C)C(=O)N3)c1,0%,-7%,4%[11.4 µM],i,0%,7%
CC(C)C(=O)Cc1ccc2ccccc2n1,0%[15.4 µM],2%[11.4 µM],1%[11.4 µM],i,1%[15.4 µM],0%[11.4 µM]
COc1ccc(-c2cc(C(F)(F)F)n3ncc(C(=O)NCC4CCCO4)c3n2)cc1 (configuration not stated),1%,-1%,?,i,-2%,10µM*
Oc1cccc(O)c1O,-2%,7.9µM*,2%,i,9%,5%
COC(=O)[C@@]1(Cc2ccc(F)cc2)[C@H]2c3cc(C(=O)N4CCCC4)n(Cc4ccc(C(F)(F)F)nc4)c3C[C@H]2CN1C(=O)c1ccccc1,2%,-16%,?,i,17%,?
SMILES,BRCT PPI red,Pol III holo inh,TSHR ag,YjeE inh,BRCT PPI green,HEK293 cAMP cs
O=C(NCc1ccco1)C1CCN(C(=O)c2cc3sccc3n2Cc2ccc(F)cc2)CC1,0%,14%,20µM*,i,0%,28%
CCOc1cc(C(=O)NCCOC)cc(OCC)c1OCC,-1%,-10%,-2%,i,-1%,5%
CCCC[C@@H]1C[C@H]1C(NC(=O)Cc1ccccc1)c1ccc(-c2ccccc2)cc1 (some centres not stated),1%,0%,1µM*,i,0%,26%
N#C/C(=C\c1ccc(O)c(O)c1)C(=O)OCCc1cccs1,-1%,-5%,-4%,i,8%,-15%
O=C(O)CCC(=O)N1CCc2cc(S(=O)(=O)N3CCC(Cc4ccccc4)CC3)ccc21,0%,-2%,?,i,2%,?
COc1cccc(-c2nnc(SCC(=O)OC(C)C)n2Cc2ccco2)c1,1%,15%,?,i,-3%,16µM*
O=S(=O)(c1cccc(Cl)c1)N1CCCC1,-1%,-2%,12%,i,-1%,7%
O=C(CSc1nnc2scc(-c3ccccc3)n12)NCc1ccco1,-1%,0%,3%,i,-1%,1%
c1ccc(CN(Cc2ccco2)C(c2ccncc2)c2nnnn2C2CCCC2)cc1 (configuration not stated),-1%,-8%,?,i,-2%,10µM*
COc1cccc(NC(=O)CCN2CCN(c3ccccc3F)CC2)c1,-1%,.,?,.,-3%,25µM*
Cc1cc(C)c(S(=O)(=O)N(C)CC(=O)N2CCCCC2)c(C)c1,-1%,-6%,2%,i,-1%,4%
O=C(COc1ccccc1)Nc1ccccc1N1CCN(c2ccccc2)CC1,0%,4%,?,i,0%,?
Cc1nc2cnc(N3CCOCC3)nc2n(Cc2cccs2)c1=O,0%,2%,4%,i,5%,10%
O=C(NCc1ccco1)c1ccc(N2CCCC2=O)cc1,2%,1%,0%,i,0%,1%
C=C[C@@]1(C)CC(=O)[C@@]2(O)[C@@]3(C)[C@H](O)CCC(C)(C)[C@@H]3[C@H](O)[C@H](OC(C)=O)[C@]2(C)O1,-1%,1%,?,i,1%,0.5µM*
CCCCCCn1c(N2CCC(C)CC2)nc2c1c(=O)[nH]c(=O)n2C,1%,-3%,.,i,0%,13%
CCOC(=O)c1cc(C)n(CCc2ccccc2)c1C,0%,-3%,?,i,0%,25µM*
Cn1cccc1-c1nc2ccccc2n1Cc1ccccc1,-1%,-4%,?,i,0%,32µM*
Cc1ccc(C(=O)OCc2nnc(-c3ccccc3)o2)o1,-2%,-1%,4%,i,-5%,22%
CCc1ccccc1OC[C@@H](O)CN[C@H]1CCCc2ccccc21,-1%,-2%,?,i,0%,40µM*
CN(Cc1ccco1)c1nc(-c2cccnc2)nc2ccccc12,-2%,-5%,?,i,1%,25µM*
